Source: PubChem BioAssay (NCATS)
Values without a mark were called inactive. Records with an inconclusive call do not appear. Calls of active or inactive are those of the source. Unless noted, the call rests on the fitted dose curve; in most records, active means well fitted curve in either direction with a large enough effect (not every such curve was filed as active); inconclusive means small, poorly fitted or top-dose-only effect, or another doubt; inactive means flat fitted curve, though single readings scatter.

How the values were obtained:
[1] = AP1 Signaling Pathway (AID 357); details: ME-180 AP-1-bla reporter, EGF-induced, beta-lactamase ratio, 5 h; at 17.2 µM (top of the series) unless noted;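 further: ME-180 reporter cells stimulated with EGF at its EC50 level; on the % scale 0 is the no-effect control and ±100 the full control effect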
In short: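 AP-1-bla ME-180 cells, Opti-MEM + 0.5% dialyzed FBS, plated overnight 37 °C. Cpd titration + EC50 EGF, 5 h 37 °C. CCF4 2.5 h RT; ex 405, em 460/530 ratio → %activity, AC50.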

[2] = NFAT Signaling Pathway (AID 444); details: Jurkat NFAT-bla M1, carbachol, beta-lactamase ratio, 5 h; at 17.2 µM (top of the series) unless noted;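 further: carbachol stimulus at about its EC50 of 1 µM final; on the % scale 0 is the no-effect control and ±100 the full control effect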
In short: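 Jurkat cells carrying an NFAT-driven β-lactamase reporter and co-transfected muscarinic M1 receptor were treated with compound plus carbachol (1 uM final, an EC50 level) for 5 h at 37 °C. CCF4 loading followed for 1 h at RT; 460/530 nm ratio gave %activity.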

[3] = Stat Signaling Pathway (AID 446); details: ME-180 SIE beta-lactamase reporter, IL-6 stimulated, 5 h; at 17.2 µM (top of the series) unless noted;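 further: ME-180 cervical cancer cells given 40 pM IL-6 alongside compound; SIE-controlled beta-lactamase reporter measured as 460/530 nm FRET emission ratio; on the % scale 0 is the no-effect control and ±100 the full control effect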
In short: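 Screening format detects activators and inhibitors alike: ME-180 SIE-bla cells stimulated at 40 pM IL-6 for 5 hrs with compound, then dual-emission beta-lactamase read at 405 nm excitation.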

[4] = molecular target: Glucocorticoid receptor (Homo sapiens) (UniProt P04150); experiment: GR-GFP Redistribution (AID 450;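 active means compounds whose dose series gives a full or clear partial fitted curve of increased nuclear translocation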; further: potency means the concentration at half of the fitted maximal effect)
Glucocorticoid receptor (Homo sapiens), sequence (P04150 whole entry, looked up): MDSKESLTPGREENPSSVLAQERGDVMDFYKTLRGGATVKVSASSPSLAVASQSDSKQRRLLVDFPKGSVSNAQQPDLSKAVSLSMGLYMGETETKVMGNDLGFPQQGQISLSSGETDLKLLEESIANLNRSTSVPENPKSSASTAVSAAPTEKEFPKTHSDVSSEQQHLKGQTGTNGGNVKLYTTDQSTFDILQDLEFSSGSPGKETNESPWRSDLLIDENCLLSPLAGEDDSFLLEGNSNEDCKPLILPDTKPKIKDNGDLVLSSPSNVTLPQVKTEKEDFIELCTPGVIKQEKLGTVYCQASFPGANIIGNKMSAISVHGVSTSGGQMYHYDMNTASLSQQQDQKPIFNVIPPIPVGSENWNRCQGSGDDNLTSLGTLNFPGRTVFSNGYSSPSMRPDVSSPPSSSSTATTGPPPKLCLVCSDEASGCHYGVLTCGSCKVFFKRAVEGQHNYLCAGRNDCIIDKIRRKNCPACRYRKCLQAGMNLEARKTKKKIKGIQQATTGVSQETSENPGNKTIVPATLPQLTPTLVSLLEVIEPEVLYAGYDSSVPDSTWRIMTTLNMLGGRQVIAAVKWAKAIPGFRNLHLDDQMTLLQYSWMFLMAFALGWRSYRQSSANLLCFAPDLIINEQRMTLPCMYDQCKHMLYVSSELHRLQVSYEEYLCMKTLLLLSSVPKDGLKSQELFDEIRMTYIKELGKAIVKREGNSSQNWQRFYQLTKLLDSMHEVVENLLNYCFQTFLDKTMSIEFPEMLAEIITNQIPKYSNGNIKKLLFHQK

Row | Compound | activity change, negative = inhibition [1] | activity change, negative = inhibition [2] | activity, negative = inhibition [3] | Potency [4]
1 | COC(=O)c1[nH]c2ccc(Cl)cc2c1NC(=O)C1CC1 | -4.32% | -26.4% | 1.62% | > 20.6 µM
2 | Cc1cc(C(F)(F)F)c(C#N)c(SCC(=O)NC2CC2)n1 | 19.7% | -9.19% | 1.05% | > 20.6 µM
3 | N#C/C(C(=O)N1CCCCC1)=C1\Nc2ccccc2S1 | -15% | 11.9% | -10.3% | > 20.6 µM
4 | Cc1cccc(C)c1OCC(O)CNS(=O)(=O)c1ccccc1C(=O)N1CCOCC1 (stereo not given) | -8.76% | 9% | 3.91% | > 20.6 µM
5 | Cn1c(=O)[nH]c(=O)c2c1nc(N(CCO)Cc1ccccc1)n2Cc1ccccc1Cl | -1.99% | -6.08% | -4.12% | > 20.6 µM
6 | NC(=O)C1CCN(C2OC(=O)c3ccccc32)CC1 (stereo not given) | 2.97% | 1.22% | 10.3% | > 20.6 µM
7 | CCOC(=O)C1=C(C)NC(=O)NC1c1ccc2c(c1)OCO2 (stereo not given) | -4.59% | -26.9% | -3.46% | > 20.6 µM
8 | CCOC(=O)C1CCN(C(C)=C2C(=O)c3ccccc3C2=O)CC1 | 2.67% | 4.7% | 1.52% | inactive
9 | c1nc(NC2CCCCC2)c2[nH]cnc2n1 | -4.39% | 2.42% | -29.4% | > 20.6 µM
10 | Cc1cc(NC(=O)CSc2nc(-c3cccnc3)ccc2C#N)no1 | -14.4% | 6.09% | -9.33% | > 20.6 µM
11 | CCC(NC(=O)Nc1nnc(C(F)(F)F)s1)(C(F)(F)F)C(F)(F)F | 18.4% | -115% (active) | -38.4% | > 20.6 µM
12 | CC1(C)Cc2c(sc3nc4n(c(=O)c23)CCC4)CO1 | -2.8% | 2.28% | -2.43% | > 20.6 µM
13 | Cc1cccc(COc2ccc(/C(O)=C3\C(=O)C(=O)N(CCN(C)C)C3c3ccncc3)cc2)c1 (stereo not given) | 4.68% | 13.1% | 2.96% | > 20.6 µM
14 | Cc1ccccc1N1C(=O)C2ON(c3ccccc3)C(c3ccncc3)C2C1=O (stereo not given) | 5.78% | 18.5% | 1.29% | > 20.6 µM
15 | Cn1c2c(c(=O)n(C)c1=O)C(NC(=O)c1cccs1)(C(F)(F)F)C(=O)N2 (stereo not given) | -2.19% | 12.3% | 5.6% | > 20.6 µM
16 | COc1ccc(/C(O)=C2/C(=O)C(=O)N(CCN(C)C)C2c2ccccn2)cc1OC (stereo not given) | 4.92% | -3.03% | -3.63% | > 20.6 µM
17 | c1coc(CNc2ncnc3ccccc23)c1 | -22.1% | -14.7% | -18.3% | > 20.6 µM
18 | O=C(O)CC(C(=O)OCCOc1ccccc1)N1CCOCC1 (stereo not given) | -4.83% | -6.82% | -1.47% | > 20.6 µM
19 | Cc1ccc(N2C(=O)C3ON(c4ccccc4)C(c4ccncc4)C3C2=O)c(C)c1 (stereo not given) | 4.43% | 26.3% | 0.652% | > 20.6 µM
20 | FC(F)(F)c1cccc(-n2cccc2/C=N/n2cnnc2)c1 | 8.38% | -0.658% | 10.7% | > 20.6 µM
21 | CCOC(=O)CCCCC(=O)NC(CO)C(=O)NC (stereo not given) | 13.2% | 6.3% | 8.86% | > 20.6 µM
22 | O=C1C(=O)N(CCN2CCOCC2)C(c2ccccn2)/C1=C(/O)c1ccccc1 (stereo not given) | -4.12% | 3.29% | -1.75% | > 20.6 µM
23 | COCCNc1oc(-c2ccc(Cl)cc2)nc1C#N | -8.7% | -6.46% | -5.03% | > 20.6 µM
24 | C[C@]12CC[C@@H]3c4ccc(O[C@@H]5O[C@H](C(=O)O)[C@@H](O)[C@H](O)[C@H]5O)cc4CC[C@H]3[C@@H]1C[C@@H](O)[C@@H]2O | 4.45% | -30% | 11.5% | > 20.6 µM
25 | Nc1nnc(CSCc2ccc(F)cc2)s1 | 8.86% | -1.8% | -2.21% | > 20.6 µM
